Bioassay records (PubChem)
MsrA inh = inhibitors of bovine MsrA; purified bovine MsrA, absorbance read-out; inhibition, % at 15.5 µM; hit rate 0.75% among 360,000; AID 651718;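 note: 0% = vehicle wells with enzyme and 100% = reference inhibitor wells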
MsrA act = bovine methionine sulfoxide reductase A activation; purified bovine MsrA, absorbance read-out; activation, % at 10.6 µM; hit rate 0.3% among 360,000; in the data active = activation above about 7.5%;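 note: 0% = vehicle and 100% = reference activator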
PLCb3 inh = blocks human PLC-beta3 enzyme activity; hit rate 0.18% among 370,000; inhibition, % at 12.2 µM; Purified PLC-beta3, fluorogenic substrate, fluorescence; AID 720704; in the data active = inhibition above about 11%;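 note: 0% = median of compound wells on plate and 100% = full blocker control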
PLCg1 inh = inhibitors of human phospholipase C gamma1; purified PLC-gamma1, fluorogenic substrate, fluorescence; P19174; AID 720700; hit rate 0.84% among 370,000; inhibition, % at 12.2 µM; in the data active = inhibition above about 9.5%
MsrA inh confirm = confirmation of bovine MsrA inhibitors | purified bovine MsrA, absorbance read-out | shares compounds with MsrA inh | hit rate 41% among 2,300 | inhibition, % at 15.5 µM;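 note: coupled to thioredoxin reductase with NADPH and selenocystamine and DMSO as substrate; 0% = vehicle only and 100% = full effect of reference inhibitor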
Active calls of the source: *; i = inactive; nt = no result given. In the library only some 1.9% were active in any assay of this set; here they are far more common. Cut-off read from the data, not from the text of the source, unless noted: active = inhibition above about 4.5%; inactive = the rest.

SMILES	MsrA inh	MsrA act	PLCb3 inh	PLCg1 inh	MsrA inh confirm
Cc1cccc(-c2cccc3c4c([nH]c23)[C@@H]2C[C@H](N(C)C(=O)Nc3ccccc3C)[C@H]([C@H](C)O)CN2CC4)c1	nt	nt	-48	-43	nt
Cc1ccc(OC(C)C(=O)N2CCc3ccccc32)c([N+](=O)[O-])n1 (stereo unspecified)	0	-5	-6	5	nt
N#Cc1c(SCc2ccccc2)nc(N2CCOCC2)c2c1CCCC2	14*	-3	-17	-11	10*
C/C(CC(=O)Nc1ccc(Br)cc1)=N\NC(=O)Cc1csc(N)n1	0	-7	-8	-1	nt
CC(C)(C)OC(=O)N1CC2(CCCCC2)CC1Cc1ccc(C(F)(F)F)cc1 (stereo unspecified)	0	-2	4	6	nt
CN(C)/C=C1\N=C(c2cccs2)OC1=O	7.7*	-8	-3	2	5.5*
COC(=O)C1=C(C)N(Cc2ccc(C(F)(F)F)cc2)C(=NCC2CC2)NC1c1ccccc1C(F)(F)F (stereo unspecified)	-2	nt	0	3	nt
N#Cc1cc(C#N)c(N2CCN(c3ccccn3)CC2)nc1N	4.7*	-2	-4	-8	3
CCOc1ccc(/C=C/C2=NNC(=O)CC2)cc1	6.7*	-5	1	0	3
COc1ccc(/C=C(/C#N)C(=O)Nc2ccccc2C)cc1C(=O)O	5.6*	-2	5	8	4
CN(C)c1ccc(/C=N/NC(=O)c2ccco2)cc1	4.7*	-3	-47	-41	5.1*
Nc1ccc(-c2nc3ncccc3o2)cc1	6.9*	-6	i	i	4.6*
CN(C)c1ccc(/C=N/NC(=O)C(=O)N2CCCCCC2)cc1	4.7*	-4	-10	-2	5.9*
CCOC(=O)C1=CC[C@@H](c2ccccc2Cl)N(S(=O)(=O)c2ccc(C)cc2)[C@H]1C(=O)OCC	1	0	-3	6	nt
CCCc1n[nH]c2c1/C(=N\OCC)CC(C)(C)C2	4.8*	-1	-10	-3	2
CCOC(=O)c1sc(/N=C/c2ccc(O)cc2O)cc1C	5.3*	-11	-10	-10	2
O=C(/C(C=Nc1ccc(Br)cc1)=C(/O)c1ccco1)C(F)(F)F	4.8*	-4	-40	-44	3
Cc1sc(N)nc1C12CC3CC(CC(C3)C1)C2	1	-11	-9	1	nt
COCCNC(=O)/C(C#N)=C/C(C)=C/c1ccccc1	6.0*	-2	0	-1	3
COc1ccc(/C=N/NC(=O)c2[nH]c(C)c(C(=O)N/N=C/c3ccc(OC)cc3)c2C)cc1	4.9*	-4	-1	-2	5.5*
O=S1(=O)N=C(N/N=C/c2cccs2)c2ccccc21	5.8*	-2	-6	-4	4.8*
Cc1[nH]c2ccccc2c1/C=N/NC(=O)c1ccccc1	6.2*	-2	-19	-9	4
COc1ccc(-n2nnc3c(SC(C(C)=O)C(=O)N(C)C)ncnc32)cc1 (stereo unspecified)	5.4*	-5	-9	-2	3
COc1ccc(/C=C/C2=NNC(=O)CC2)cc1	5.5*	-6	5	8	4.7*
CCOc1ccc(N(C)S(=O)(=O)c2cc(-c3cc(C)no3)ccc2C)cc1	12*	-3	-6	1	11*
SMILES	MsrA inh	MsrA act	PLCb3 inh	PLCg1 inh	MsrA inh confirm
C/C(=N\NC(=O)c1ccc(N/N=C(\C)c2ccncc2)cc1)c1ccncc1	5.8*	0	-6	-1	6.2*
CN1C(=O)c2cc(NC(=O)Nc3ccccc3)ccc2OC[C@H]2O[C@@H](CC(=O)NC3Cc4ccccc4C3)CC[C@@H]21	nt	nt	1	6	nt
COc1ccc(/C=C\C(=O)c2c(O)ccc3c(C)cc(=O)oc23)cc1	5.3*	-9	-4	-2	4
Cc1ccc(S(=O)(=O)NC(CC(=O)n2nc(C)cc2C)c2ccccc2)cc1 (stereo unspecified)	0	-5	5	5	nt
CCOC(=O)N1CCN(C(=O)c2ccc3nc4ccsc4c(=O)n3c2)CC1	5.1*	-3	-463	-363	2
CC(=O)c1sc(NC(=O)C=C(C)C)nc1C	5.3*	-8	-3	-3	3
FC(F)(F)c1ccccc1Cn1ccc2ccc(-c3ccc4ccn(Cc5ccccc5C(F)(F)F)c4c3)cc21	nt	nt	-2	0	nt
Cc1cc(N2CCCC2)c(C)cc1C=O	5.1*	-2	-16	-11	2
N#Cc1nc(-c2cccs2)oc1N1CCOCC1	5.1*	-4	i	i	2
O=C(O)[C@H](Cc1ccccc1)Nc1ccc([N+](=O)[O-])cn1	4.8*	-3	-9	-4	3
CN(NC(=O)C(=O)NCc1ccco1)C(=O)NC1CCCCC1	-1	nt	0	-1	nt
CSCCC(NC(=O)COc1ccccc1)C(=O)NCC(C)(C)N1CCOCC1 (stereo unspecified)	1	0	-3	-1	nt
CC(C)(CO)Nc1ccc([N+](=O)[O-])cc1[N+](=O)[O-]	5.3*	3	5	5	4
C#CCN1CC(N(C)CCO)CS1(=O)=O (stereo unspecified)	nt	nt	2	2	nt
CCn1cc(/C=C(\NC(=O)c2ccccc2OC)C(=O)NCCN2CCOCC2)c2ccccc21	4.7*	-7	-9	-6	3
N#CC1=C(N)Oc2cc3ccccc3cc2C1c1cccnc1 (stereo unspecified)	7.6*	-5	-4	-1	2
COc1cccc(N=CC2=C(O)CC(C)(C)CC2=O)c1	6.2*	-2	-12	-6	4
CN(C)[C@H]1CCN([C@@H]2CS(=O)(=O)N[C@H]2COCc2ccccc2)C1	1	1	0	0	nt
COCCn1c(=S)[nH]c2sc3c(c2c1=O)CCCC3	5.5*	3	-8	-3	3
Cc1cccc(C)c1OCC(=O)NNC(=O)CCNC(=O)c1ccc(Br)cc1	-1	-1	-7	5	nt
COC(=O)c1cc2c(c3c4cc(C)ccc4n(S(=O)(=O)c4cccc(C)c4)c13)C(=O)N(Cc1ccc(C(F)(F)F)cc1)C2	0	nt	0	1	nt
Cc1ccc(S(=O)(=O)N2CCCc3nc(C)c(C)cc32)cc1	0	nt	-2	2	nt
COC(=O)C[C@@H]1CC[C@H]2[C@@H](COc3ccc(NC(=O)Nc4ccccc4)cc3C(=O)N2C)O1	nt	nt	0	-2	nt
COC(=O)c1ccccc1S(=O)(=O)N1CCC(NC(=O)c2ccccc2)CC1	-1	-3	-1	-1	nt
CCCC1=[N+](CC)CCn2c(C)ccc21	4	-6	-2	-1	nt
COC(=O)/C=C1\S/C(=N/N=C/c2ccccc2)NC1=O	1	-3	0	6	nt
CC(=O)c1c(C)[nH]c(C(=O)OCC(=O)NCCc2ccc(F)cc2)c1C	0	-1	0	0	nt
O=S1(=O)N[C@H](Cc2ccccc2)COc2cc(N3CCOCC3)ccc21	1	nt	1	-1	nt
